Source: the supplement of paper PMC7393113
Where a name gives a salt, the structure may show the parent alone. ± gives the standard deviation of the averaged measurements.

System: iBMDM (immortalised mouse bone-marrow-derived macrophages), LPS-stimulated
Assay: mitochondrial superoxide (MitoSOX fluorescence) fold increase over unstimulated control; higher = more LPS-induced mitochondrial ROS (less inhibition)
Settings: inhibitor concentration: 500 nM, LPS: 100 ng/ml
Method in brief: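 Immortalised mouse bone-marrow-derived macrophages in black 96-well plates were kept in phenol-red-free 1% FCS/DMEM for 20 h, pretreated 30 min with kinase inhibitors (500 nM), loaded with 1 μM MitoSox for 10 min and then given LPS (100 ng/ml). Fluorescence at excitation/emission 510/580 nm was read on a ClarioStar plate reader every 60 min for 4 h, with wells in triplicate. Mitochondrial superoxide is given as fold induction over untreated macrophages, averaged across replicates.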

SMILES | mitochondrial superoxide (time after LPS: 1 h) | mitochondrial superoxide (time after LPS: 2 h) | mitochondrial superoxide (time after LPS: 4 h)
CN1CCN(S(=O)(=O)c2ccc(-c3cnc(N)c(C(=O)Nc4cccnc4)n3)cc2)CC1 | 1.34 ± 0.053 | 1.46 ± 0.031 | 1.63 ± 0.03
Cn1cnc2c(F)c(Nc3ccc(Br)cc3F)c(C(=O)NOCCO)cc21 | 1.13 ± 0.046 | 1.26 ± 0.038 | 1.29 ± 0.028
CNC(=O)CN1CCC(Oc2cc3c(Nc4cccc(Cl)c4F)ncnc3cc2OC)CC1 [AZD8931 (Sapitinib)] | 1.12 ± 0.041 | 1.24 ± 0.048 | 1.37 ± 0.046
Cc1ccc(-c2nn(C(C)(C)C)c3ncnc(N)c23)cc1 | 1.18 ± 0.043 | 1.22 ± 0.055 | 1.34 ± 0.046
CCN1CCN(Cc2ccc(Nc3ncc(F)c(-c4cc(F)c5nc(C)n(C(C)C)c5c4)n3)nc2)CC1 | 1.13 ± 0.056 | 1.25 ± 0.02 | 1.36 ± 0.022
O=C(/C=C/c1ccc(O)c(O)c1)c1ccc(O)cc1O [Butein] | 1.49 ± 0.065 | 1.65 ± 0.067 | 1.85 ± 0.019
CS(=O)(=O)c1ccc(-c2cnc(N)c(C(=O)Nc3ccccc3)n2)cc1 | 1.23 ± 0.053 | 1.46 ± 0.052 | 1.6 ± 0.078
CN1CCN(C2CCN(C(=O)Nc3cc(Oc4ccc(NC(=O)C5(C(=O)Nc6ccc(F)cc6)CC5)c(F)c4)ccn3)CC2)CC1 [Golvatinib (E7050)] | 1.04 ± 0.073 | 1.08 ± 0.075 | 1.09 ± 0.071
C#Cc1cccc(Nc2ncnc3cc(OC)c(OCCCCCCC(=O)NO)cc23)c1 | 1.189 ± 0.011 | 1.2 ± 0.047 | 1.22 ± 0.051
NC(=O)Nc1cc(-c2cccc(F)c2)sc1C(=O)N[C@H]1CCCNC1 | 1.08 ± 0.056 | 1.11 ± 0.028 | 1.25 ± 0.1
Cc1cc2c(F)c(Oc3ncnn4cc(OC[C@@H](C)OC(=O)[C@H](C)N)c(C)c34)ccc2[nH]1 | 1.37 ± 0.023 | 1.46 ± 0.058 | 1.53 ± 0.016
CO[C@@H](C(=O)N1Cc2[nH]nc(NC(=O)c3ccc(N4CCN(C)CC4)cc3)c2C1)c1ccccc1 | 1.3 ± 0.035 | 1.38 ± 0.029 | 1.48 ± 0.038
CCOc1cc2ncc(C#N)c(Nc3ccc(F)c(Cl)c3)c2cc1NC(=O)/C=C/CN(C)C [Pelitinib (EKB-569)] | 1.2 ± 0.018 | 1.21 ± 0.049 | 1.32 ± 0.032
O=c1cc(N2CCOCC2)oc2c(-c3cccc4c3sc3ccccc34)cccc12 | 1.31 ± 0.028 | 1.4 ± 0.037 | 1.55 ± 0.042
O=C(Nc1cc(C(F)(F)F)cc(C(F)(F)F)c1)c1cc(Cl)ccc1O | 0.988 ± 0.04 | 1.04 ± 0.033 | 1.01 ± 0.054
Cn1cc(C2=C(c3cn(CCCSC(=N)N)c4ccccc34)C(=O)NC2=O)c2ccccc21 [Ro 31-8220 Mesylate] | 1.57 ± 0.051 | 1.6 ± 0.0078 | 1.79 ± 0.12
Nc1ncnc2c1c(-c1cccc(OCc3ccccc3)c1)cn2C1CC(CN2CCC2)C1 (centres undefined) | 1.36 ± 0.069 | 1.48 ± 0.037 | 1.63 ± 0.029

SMILES | mitochondrial superoxide (time after LPS: 1 h) | mitochondrial superoxide (time after LPS: 2 h) | mitochondrial superoxide (time after LPS: 4 h)
Cc1cc(Nc2cc(N3CCN(C)CC3)nc(Sc3ccc(NC(=O)C4CC4)cc3)n2)n[nH]1 [VX-680 (Tozasertib, MK-0457)] | 1.55 ± 0.069 | 1.64 ± 0.051 | 1.73 ± 0.033
CCc1cncnc1N1CCN(Cc2nc3ccc(C(F)(F)F)cc3[nH]2)CC1 | 1.12 ± 0.073 | 1.23 ± 0.037 | 1.34 ± 0.1
O=C1NC(=O)/C(=C/c2ccc3nccc(-c4ccncc4)c3c2)S1 | 1.12 ± 0.055 | 1.23 ± 0.11 | 1.33 ± 0.1
COc1cc(Nc2ncc3c(n2)-c2ccc(Cl)cc2C(c2c(F)cccc2OC)=NC3)ccc1C(=O)O [Alisertib (MLN8237)] | 1.37 ± 0.058 | 1.41 ± 0.035 | 1.46 ± 0.047
COc1ccc(-c2ccc3c(N4CCOC[C@@H]4C)nc(N4CCOC[C@@H]4C)nc3n2)cc1CO | 1.14 ± 0.024 | 1.19 ± 0.031 | 1.25 ± 0.025
Nc1nc(N)c(N=O)c(OCC2CCCCC2)n1 | 1.17 ± 0.03 | 1.25 ± 0.017 | 1.37 ± 0.074
Cc1cn(-c2cc(NC(=O)c3ccc(C)c(Nc4nccc(-c5cccnc5)n4)c3)cc(C(F)(F)F)c2)cn1 [Nilotinib (AMN-107)] | 1.45 ± 0.049 | 1.53 ± 0.07 | 1.65 ± 0.1
Cc1ccc(NC(=O)c2cccc(C(C)(C)C#N)c2)cc1Nc1ccc2ncn(C)c(=O)c2c1 | 1.07 ± 0.05 | 1.14 ± 0.084 | 1.349 ± 0.011
CN(C)C/C=C/C(=O)Nc1cc2c(Nc3ccc(F)c(Cl)c3)ncnc2cc1O[C@H]1CCOC1 [Afatinib (BIBW2992)] | 1.54 ± 0.068 | 1.6 ± 0.047 | 1.77 ± 0.11
O=C(Nc1cccc(Cl)c1)Nc1ncc(CCNc2ncnc3ccsc23)s1 [SNS-314 Mesylate] | 1.32 ± 0.029 | 1.36 ± 0.048 | 1.42 ± 0.08
C#Cc1cccc(Nc2ncnc3cc(OCCOC)c(OCCOC)cc23)c1 [Erlotinib HCl (OSI-744)] | 1.62 ± 0.033 | 1.66 ± 0.076 | 1.76 ± 0.048
CC(=O)Nc1nc(C)c(-c2ccc(Cl)c(S(=O)(=O)NCCO)c2)s1 | 1.02 ± 0.067 | 1.15 ± 0.03 | 1.23 ± 0.048
Nc1cccc(-c2cc3c(Oc4cccc(O)c4)ncnc3[nH]2)c1 | 1.06 ± 0.059 | 1.17 ± 0.022 | 1.25 ± 0.03
NC(=O)c1ncn([C@@H]2O[C@H](CO)[C@@H](O)[C@H]2O)c1N [Acadesine] | 1.108 ± 0.0017 | 1.2 ± 0.043 | 1.36 ± 0.027
COc1ccc2c(Oc3ccc(NC(=O)c4c(C)n(CC(C)(C)O)n(-c5ccccc5)c4=O)nc3)ccnc2c1 | 1.09 ± 0.031 | 1.2 ± 0.034 | 1.391 ± 0.0084
COc1ccc(CNC(=O)Nc2ncc([N+](=O)[O-])s2)cc1 | 1.47 ± 0.037 | 1.54 ± 0.026 | 1.6 ± 0.096
